Test results taken from PubChem BioAssay (NCI).
Values joined by “and” are separate entries in the source; they are usually repeats but may differ in a detail not shown here. Identical values can stand only once. This is part of a sample that, as a whole, favours compounds with a hit. Of some 83,000 tested, about 20% had one in any assay.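 Interpretation: 100, growth as untreated; towards 0, rising growth inhibition; 0, no net growth; 0 to -100, cell death. Compounds scoring below 10 were considered active.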 Unmarked numbers belong to inactive results. Active and inactive are the calls of the source.

The molecules below were run on MDA-MB-468 breast (assay: NCI-60 one-dose screen, 48 h (100 = growth as untreated, 0 = no growth, -100 = all killed)). Settings: 10 µM unless noted.
`COc1ccc(Cc2cnc(NC(=O)c3ccc4c(c3)OCCO4)s2)cc1` showed a growth of 19.1%. Work on `O=C1Nc2ccc(F)cc2/C1=C\c1nc(-c2ccccc2F)n2ccccc12` yielded a growth of 69.2%. With `Cc1cc2cccnc2c2ncccc12` the growth was -20.5% (active). For `CC(=O)NCc1cc(C)c(C)cc1C`, the growth was 93.4%. `O=C(O)c1c2c(nc3ccccc13)Cc1ccccc1-2` was tested, and the growth was 128% and 89.3%.
